Screening data (PubChem BioAssay)
HPGD inh: inhibitors of human 15-hydroxyprostaglandin dehydrogenase (HPGD); P15428; purified HPGD, NADH fluorescence kinetic, PGE2 substrate; Potency, µM, usual class: inhibitors; 4.3% of 150,000 active; AID 894
Target sequence (P15428 whole entry, looked up): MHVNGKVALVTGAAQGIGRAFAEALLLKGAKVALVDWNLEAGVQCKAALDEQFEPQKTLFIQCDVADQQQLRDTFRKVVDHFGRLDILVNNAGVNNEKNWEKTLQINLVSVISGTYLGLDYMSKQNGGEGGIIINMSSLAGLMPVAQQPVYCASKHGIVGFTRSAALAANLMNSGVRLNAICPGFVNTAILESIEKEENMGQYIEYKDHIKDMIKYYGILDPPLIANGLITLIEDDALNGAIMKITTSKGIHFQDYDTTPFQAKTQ
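NADH formation kinetics: reaction with 30 uM PGE2 and 1 mM NAD+ (final), 20 nM enzyme, Tris-HCl pH 8 with Tween 20, after 15 min compound preincubation at room temperature. Fluorescence change, last versus first of five reads.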
ALDH1A1 block: ALDH1A1 (human) enzyme inhibition; P00352; 7.3% of 220,000 active; Purified ALDH1A1, NADH fluorescence, propionaldehyde substrate; Potency, µM (highest dose often 75.3 µM), most hits filed as inhibitors
IMPase cell inh: membrane-permeable compound that blocks inositol monophosphatase; P97697; CHO-M1 cells, IP1 accumulation, HTRF TR-FRET ratio; inhibition (IP1 accumulation), % at 46.1 µM; 120,000 tested, under 10 active; AID 901; active means well fitted curve in the direction sought with a large enough effect in the signal ratio, not every such curve was filed as active; inconclusive means small, poorly fitted or top-dose-only effect, or a change in a side signal; inactive means no such curve, though single readings can be large or run the other way; the % refers to the signal ratio;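 further: cells stimulated with carbachol in lithium chloride buffer; higher means more IMPase inhibition seen as more IP1 and lower FRET ratio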
Target sequence (P97697 whole entry, looked up): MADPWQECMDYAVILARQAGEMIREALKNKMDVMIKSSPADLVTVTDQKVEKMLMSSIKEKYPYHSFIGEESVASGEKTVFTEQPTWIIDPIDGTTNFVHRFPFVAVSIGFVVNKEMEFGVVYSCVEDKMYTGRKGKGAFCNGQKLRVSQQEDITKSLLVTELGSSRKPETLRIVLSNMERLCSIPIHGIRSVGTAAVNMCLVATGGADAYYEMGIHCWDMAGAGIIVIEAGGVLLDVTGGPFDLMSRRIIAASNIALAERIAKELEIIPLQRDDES
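In this qHTS, compounds (final up to 46 uM) act on CHO-M1 cells that are then activated through the M1 receptor with carbachol, in pH 7.4 buffer containing 50 mM LiCl, for 30 min. IP1 accumulation is quantified by the IP-One immunoassay.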
Numbers stand for hits; n = inactive; u = inconclusive; x = not tested or not shown; [ ] = dose if it differs, or a comment. Rows were chosen to be rich in hits. Some 9% of all compounds tested hit in one or more screens of this group. Unless noted, the call rests on the fitted dose curve; in most records, active means well fitted inhibition curve with a large enough effect (not every such curve was filed as active); inconclusive means small, poorly fitted or top-dose-only effect, or another doubt; inactive means no such curve, though single readings can be large or run the other way.

SMILES	HPGD inh	ALDH1A1 block	IMPase cell inh
CC1CCCN(CC(=O)Nc2cccc([N+](=O)[O-])c2)C1 (stereo not drawn)	n	u	n
Clc1ccccc1-c1nccc(NCc2cccs2)n1	x	14µM	x
CCOC(=O)c1c(/N=C/C2=C(O)CC(C)(C)CC2=O)sc(C)c1C	n	7.08µM	x
CN(C1CCCCC1)S(=O)(=O)c1ccc(NC(=O)c2ccc(Br)o2)cc1	n	u	n
CCOC(=O)C1CCCN(C(=O)c2ccc3c(c2)N(Cc2ccccc2)C(=O)c2ccccc2S3=O)C1 (stereo not drawn)	x	20µM	x
Cc1cccc(NC(=O)Cn2cc(C(=O)c3ccco3)c3ccccc32)c1C	x	x	n
CC1(C)CC(=O)C=C(Nc2ccccn2)C1	n	8.9µM	n
CCC(=O)Nc1ccc(N2CCCCC2)c(C(=O)Nc2ccccc2C)c1	n	u	n
COc1ccc(S(=O)(=O)NC(C)CCc2ccccc2)cc1 (stereo not drawn)	x	0.63µM	x
CCOC(=O)C1(C)/C(=N/Nc2ccc(S(N)(=O)=O)cc2)C(=O)C(=O)N1c1ccccc1 (stereo not drawn)	x	18µM	x
C=CCn1c(NC(=O)c2ccc(Br)o2)c(C(=O)OCC)sc1=S	15.8µM	3.55µM	n
C=CCOC(=O)C1=C(C)NC(SCC(=O)N(CC)CC)=C(C#N)C1c1ccco1 (stereo not drawn)	18µM	u	n
CC(C)(C)c1ccc(C(=O)CSc2nc3ccccc3c(=O)[nH]2)cc1	n	u	n
COc1ccc(-n2nccc2-c2nn(-c3cccc(OC)c3)c(=O)n(C)c2=O)cc1	n	n	n
CC(=O)N[C@@H](CSC/C=C(\C)CC/C=C(\C)CC/C=C(\C)CCC=C(C)C)C(=O)O	n	n	x
COc1cccc2cc(C(=O)C3=C(O)C(=O)N(CCN4CCOCC4)C3c3cccs3)oc12 (stereo not drawn)	n	25µM	n
Cc1cc(C)cc(OCC(=O)NC(Cc2c[nH]c3ccccc23)C(=O)O)c1 (stereo not drawn)	x	x	n
COc1ccc(C2(CNC(=O)C(=O)Nc3ccc(C)cc3)CCOCC2)cc1	x	n	x
CC(=O)Oc1cc(-c2coc3cc(OC(C)=O)c(OC(C)=O)c(OC(C)=O)c3c2=O)cc(OC(C)=O)c1OC(C)=O	7.9µM	u	x
CC(C)Cn1cc(C(=O)NCc2cccs2)c2c3ccccc3n(C)c2c1=O	x	1µM	n
O=C(O)C1C2C=CC(CC2)C1C(=O)O (stereo not drawn)	n	n	n
CCOc1cc(/C=N/n2cnnc2)ccc1OS(=O)(=O)c1ccccc1	x	12.6µM	x
C=CCNC(=S)Nc1ccc(Br)cc1F	n	n	n
COC(=O)[C@@H]1CCCN1C(=O)CCc1nnc(C2CCCCC2)o1	x	n	x
Cn1c(SCC(=O)NC(=O)NCc2ccco2)nnc1C(F)(F)F	n	n	n
SMILES	HPGD inh	ALDH1A1 block	IMPase cell inh
Cc1nonc1C(=O)N/N=C/c1cccc(O)c1	n	n	x
CCn1c(SCC(=O)Nc2ccc(Cl)cc2)nc2nc3c(cc2c1=O)CCCC3	n	u	n
Cc1cccc(NC(=O)CSc2n[nH]c(-c3ccncc3)n2)c1	n	n	n
O=C(CCCN1C(=O)/C(=C\c2cccs2)SC1=S)Nc1ccc(C(=O)O)cc1	x	n	x
CCCCC(CC(O)COCCC)C(=O)NN (stereo not drawn)	x	n	x
Cc1cccc(OCC(=O)Nc2ccccc2C(F)(F)F)c1	18µM	n	x
C[N+]1(C)CC2([N+](=O)[O-])CC=C(Oc3ccccc3)C([N+](=O)[O-])(C2)C1 (stereo not drawn)	n	n	n
CC/C(=N/N=C(\CC)c1ccccc1)c1ccccc1	n	n	x
Cc1ccc(C2C3=C(CCCC3=O)N=C3c4ccccc4C(=O)C32)cc1 (stereo not drawn)	n	n	x
COC(=O)c1c(NC(=O)CCCOc2ccc(C(C)(C)C)cc2)sc2c1C(C(=O)OC)CC2 (stereo not drawn)	x	x	n
CCOC(=O)N1C2C=C(C)[C@@H]2[C@@H]2CC(=O)N21 (stereo partly drawn)	n	n	x
CCOC(=O)c1nn(-c2ccc(OC)cc2)c(=O)c2c(N)scc12	n	8.9µM	n[1.84 µM]
c1ccc(COCCCc2cnc[nH]2)cc1	n	n	x
N#Cc1c(-c2ccco2)nc(SCC(=O)Nc2cccc(Cl)c2)[nH]c1=O	18µM	u	u
COCCNC(=O)Cc1cn(C)c2ccccc12	n	n	n
CCOC(=O)c1sc(=S)n(CC)c1NC(=O)C1CC1	n	n	n
Cc1cc(C)c2nc3s/c(=C/c4ccc5c(c4)n(C)c(=O)n5C)c(=O)n3c2c1	16µM	18µM	n
O=C(NCc1ccccc1Cl)C1CCN(c2cnccn2)CC1	x	n	x
CCCOc1ccc(C2C(C(=O)c3ccc(C)o3)=C(O)C(=O)N2CCN2CCOCC2)cc1OC (stereo not drawn)	n	u	n
Cc1nn(-c2ccccc2)c2sc(C(=O)OCN3C(=O)c4ccccc4C3=O)cc12	n	n	n
Cc1onc(-c2ccccc2Cl)c1C(=O)OCN1C(=O)c2ccccc2C1=O	11.2µM	n	n
CCOC(=O)CN(c1cc([N+](=O)[O-])ccc1OC)S(C)(=O)=O	x	n	x
Nc1ncnc2nn([C@H]3O[C@@H](CO)[C@@H](O)[C@H]3O)nc12	n	n[13.5 µM]	x
COc1nc(-c2ccccc2)nc(C)c1CC(=O)O	x	n	x
Cc1ccccc1NC(=O)c1c(NC(=O)c2ccccc2)sc2c1CCC2	x	x	n
SMILES	HPGD inh	ALDH1A1 block	IMPase cell inh
Cc1ccc2c(c1)C(=O)OC(C(=O)Nc1ncc(Cc3ccc(C(C)C)cc3)s1)C2 (stereo not drawn)	x	x	n
Cn1cccc1C(=O)N1CCC2(CC1)CN(C(=O)Nc1ccccc1)C2	n	n	x
O=C(c1csnn1)N1CCC[C@@]2(CCN(Cc3cc(C(F)(F)F)cc(C(F)(F)F)c3)C2)C1	n	u	x
C=CCn1c(Cc2csc(N)n2)nnc1SCC(=O)OCC	n	n	n
C#CC[N+]1(CC#Cc2ccccc2)CCCCC1	x	n	x
Cc1noc(NS(=O)(=O)c2ccc(NC(=O)CSc3nc4c(cc3C#N)CCCC4)cc2)c1C	28µM	28µM	n
CCn1c2ccccc2c2cc(/C=N/n3cnnc3)ccc21	u	u	n
O=C1Cc2ccccc2N1c1ccccc1	35µM	n	n
CC(=O)c1ccc(N2CCN(C(=O)C3CCCN(S(=O)(=O)c4c(C)[nH]c(=O)[nH]c4=O)C3)CC2)cc1 (stereo not drawn)	x	n	x
Cc1ccc(-c2c[nH]c(=S)n2-c2ccccc2F)cc1	x	2µM	x
CNc1ccnc(-c2c(C)noc2C)n1	n	n	x
COC(=O)c1ccc2c(c1)N(Cc1ccccc1F)C(=O)c1ccccc1S2=O (stereo not drawn)	n	n	n
CC(C)NC(=O)COC(=O)CNC(=O)c1cc(Cl)cc([N+](=O)[O-])c1	n	n	n
COc1ccc(S(=O)(=O)n2cnc(C)c2)cc1	x	n	x
